Compound activity (PubChem)
A selection: hits, their analogues and other compounds. The true share with any hit is near 4.7%.
TRHR ag – TRH receptor (human) agonism; P34981; TRHR cells, calcium flux fluo-8, FDSS agonist mode; activation, % at 2 µM; actives 0.18% (n = 360,000); AID 493084; note: 0% is about no effect
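Steps: seed TRHR cells overnight; add fluo-8 no-wash Ca dye, RT 30 min–1.5 h; record 10 s baseline; pin-transfer compounds; monitor fluorescence 1 cycle/s for the agonist window. Calcium increases flag candidate agonists.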
D1 PAM – enhances dopamine response at the human D1 receptor; potentiation, % at 10 µM; P21728; actives 0.036% (n = 360,000); HEK293 TREx D1 cells, calcium flux, dopamine EC20 potentiation; in the data active = potentiation above about 30%; note: 0% is about no effect
Target sequence (P21728 whole entry, looked up): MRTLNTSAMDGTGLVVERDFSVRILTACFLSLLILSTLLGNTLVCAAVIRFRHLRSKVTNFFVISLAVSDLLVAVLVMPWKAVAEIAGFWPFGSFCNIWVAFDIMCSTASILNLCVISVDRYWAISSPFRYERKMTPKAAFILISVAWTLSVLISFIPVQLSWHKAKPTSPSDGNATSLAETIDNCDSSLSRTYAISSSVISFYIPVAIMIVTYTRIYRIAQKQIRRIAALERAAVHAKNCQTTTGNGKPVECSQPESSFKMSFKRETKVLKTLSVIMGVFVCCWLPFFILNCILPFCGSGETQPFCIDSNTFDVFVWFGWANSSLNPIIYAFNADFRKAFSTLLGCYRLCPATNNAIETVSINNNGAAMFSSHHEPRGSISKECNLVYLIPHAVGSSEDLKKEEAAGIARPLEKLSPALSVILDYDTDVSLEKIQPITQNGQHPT
D1 agonist – activates the human D1 dopamine receptor; P21728; HEK293 T-REx D1 cells, calcium flux, agonist mode; activation, % at 2 µM; actives 1% (n = 360,000); note: 0% is about no effect
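Tetracycline-induced HEK293 TREx D1 cells, force-coupled to calcium signalling, were dye-loaded with a no-wash calcium kit. Compound was pin-added after a 10 s baseline. Fluorescence was read kinetically at 1 cycle/s for 180 s, with calcium rises flagged as agonism.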
D1 antagonist – human D1 dopamine receptor antagonism. P21728. HEK293 TREx D1 cells, calcium flux, dopamine EC80; hits give low values. activity change, negative = inhibition, % at 10 µM. AID 504652. actives 3.2% (n = 360,000); in the data active = activity change below about -30%; note: % is set by controls: 0 for no effect and ±100 for the full control effect
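Cells carrying a force-coupled, tetracycline-inducible human D1 receptor report calcium flux. Each well gets a 10 s baseline, compound with 180 s monitoring, then an EC80 dopamine stimulus with a second 180 s kinetic read.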
TRHR PAM – allosterically enhances the human TRH receptor; TRHR cells, fluo-8 calcium fluorescence, EC20 TRH enhancement; P34981; enhancement, % at 2 µM; actives 0.66% (n = 360,000); in the data active = enhancement above about 30%; note: 0% is about no effect
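TRHR-expressing cells loaded with fluo-8 calcium dye were read kinetically (ex 480/em 530) during compound addition, then stimulated with an EC20 of TRH (10 nM final). Enhancement of the Gq-mediated intracellular calcium response was scored.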
* = called active by the depositor; . = not tested or not shown. Cut-off read from the data, not from the text of the source, unless noted: active = activation above about 30%; inactive = the rest.

SMILES	TRHR ag	D1 PAM	D1 agonist	D1 antagonist	TRHR PAM
CCOC(=O)c1c(NC(=O)C(C)N2CCN(C(=O)c3ccco3)CC2)sc2c1CCCC2 (stereo unspecified)	-1	-5	40*	-2	10
O=C(Cn1c(=O)oc2cc(S(=O)(=O)N3CCCC3)ccc21)NCc1ccc(F)cc1	3	-5	11	14	-4
Fc1cccc(CCN2CCNC[C@H]2Cc2cccc3ccccc23)c1	3	-3	40*	9	-6
O=C(Nc1ccccc1N1CCOCC1)c1ccccc1NS(=O)(=O)c1ccc(F)cc1	-1	-8	2	-87*	-1
CC(=O)c1ccc(OCC(O)CN2CCOCC2)cc1 (stereo unspecified)	-1	-3	1	-35*	3
O=C(NNS(=O)(=O)c1ccccc1)c1ccc(F)cc1	0	-9	2	2	5
CCOc1ccc(C(=O)N2CCC(c3noc(-c4ccc(S(=O)(=O)N5CCCC5)cc4)n3)CC2)cc1	4	2	3	-18	4
COc1ccc(CNC(=O)CSCc2nc(-c3ccccc3C)oc2C)cc1	1	-5	4	-5	0
CCc1ccccc1NS(=O)(=O)c1ccc2c(c1)C(C)(C)C(=O)N2C	0	-5	3	-3	2
CSc1ncc(C(=O)Nc2ccccc2C(=O)c2ccccc2)c(C(F)(F)F)n1	0	4	0	25	2
C=CCn1c(N)cc(=O)nc1SC(CC)C(=O)Nc1ccc(C(C)=O)cc1 (stereo unspecified)	0	1	0	-12	6
Cc1ccc(CNC(=O)c2ccc(CS(=O)(=O)Cc3ccc(F)cc3)o2)cc1	0	0	2	1	-1
O=C(Nc1ccc2c(c1)OCO2)C1CC(=O)N(CCc2ccccc2)C1 (stereo unspecified)	0	-6	-2	-38*	3
Cc1oc2ccc(O)c(CN3CCN(Cc4ccccc4)CC3)c2c1C(=O)Nc1ccccc1	0	1	0	13	-1
Cc1ccc(N(C(C)C(=O)N2CCCC2)S(C)(=O)=O)cc1 (stereo unspecified)	0	4	1	-32*	-7
O=C(CNc1ccc2ccccc2c1)N/N=C/c1ccc(OC(=O)/C=C/c2ccco2)cc1	0	-5	1	11	3
NC(=O)c1ccc(NC(=O)COC(=O)CCCc2c[nH]c3ccccc23)cc1	1	-1	2	-30*	-3
C=CCSc1nnc(CC(OC)OC)n1-c1ccccc1	-1	0	8	-37*	6
CC(C)Nc1nc(NC(C)(C)C)nc(Oc2ccc(=O)n(-c3ccccc3)n2)n1	3	3	37*	4	7
CC(C)(C)c1ccc(S(=O)(=O)c2cnc(SCC(=O)Nc3ccc4c(c3)OCCO4)[nH]c2=O)cc1	0	0	0	-14	-3
COC(=O)CCC(=O)NC(=S)Nc1sc(C)c(C)c1C(N)=O	0	1	1	8	2
C=C(C)Cn1c(=O)c2c(nc3n2CCN3c2ccc(CC)cc2)n(C)c1=O	0	-4	8	5	-2
N#Cc1cccc(C#N)c1Oc1ccc(S(=O)(=O)Nc2ccc(Cl)cc2)cc1	2	-4	12	-38*	2
O=C1N(Cc2cccc(Cl)c2)C[C@@H]2C[C@@H](c3cccc4ncccc34)N3CCC[C@@]123	-1	-4	3	-35*	6
CN(C)S(=O)(=O)c1cccc(NC(=O)CSc2nnnn2-c2ccccc2)c1	-1	-6	15	-41*	-6
SMILES	TRHR ag	D1 PAM	D1 agonist	D1 antagonist	TRHR PAM
COc1ccc(S(=O)(=O)N2CCC(O)(c3ccc(Cl)cc3)CC2)cc1	1	-7	11	-36*	0
CCOC(=O)c1ccc(NC(=O)CCc2nc(-c3ccc(Cl)cc3)no2)cc1	0	-4	20	-19	11
O=S(=O)(Cc1ccccc1Cl)N1CCCC1	0	1	0	.	-2
CCOc1ccc(NC(=O)COc2ccc(-n3cnnn3)cc2)cc1	0	-4	-1	-13	1
COc1cccc(C(=O)COC(=O)C2CC(=O)N(c3ccc(Oc4ccccc4OC)cc3)C2)c1 (stereo unspecified)	1	0	7	-6	-1
CN1CCN(NC(=S)Nc2ccc(Oc3ccccc3)cc2)CC1	1	-3	36*	-11	-6
O=C(c1ccc(Br)o1)N1CCN(Cc2ccc3c(c2)OCO3)CC1	0	3	1	1	4
CCc1ccc(NC(=O)C2=C(C)C(=O)OC23CCCCC3)cc1	0	-3	1	-6	-2
Cc1ccc(CN(C(=O)COc2ccc(C(C)(C)C)cc2)C2CCS(=O)(=O)C2)o1 (stereo unspecified)	0	4	5	-3	-1
Cc1ccc(NC(=O)C2CCCN(S(=O)(=O)c3ccc4[nH]c(=O)ccc4c3)C2)cc1Cl (stereo unspecified)	1	-9	4	-48*	-3
O=C(CN1C(=O)c2cccnc2Oc2ccc(Cl)cc21)Nc1ccccc1F	-1	-6	2	-26	-5
Cc1ccc(N=C2NC(=O)/C(=C/c3cn(C)c4ccccc34)S2)cc1C	18	-2	54*	-99*	7
O=C(COC(=O)C1CCC(N2C(=O)C3C4CCC(C4)C3C2=O)CC1)c1ccc(F)cc1 (stereo unspecified)	0	-9	12	-35*	4
COC(=O)c1sc(-c2ccccc2)cc1NC(=O)c1cccc(F)c1	0	-2	2	-2	2
Cc1cc(C)c2cc(C#N)c(N3CCCC3)nc2c1	-3	-3	3	1	-1
C=C(C)Cn1c(NCCOC)nc2c1c(=O)[nH]c(=O)n2C	0	4	-1	-40*	-3
O=C(Cc1ccc(F)cc1)Nc1c(C(=O)N2CCN(c3ncccn3)CC2)oc2ccccc12	4	3	2	-6	-9
Cc1ccc(OCc2cc(C(=O)N3CCC(c4ccccc4Cl)C3)no2)cc1C (stereo unspecified)	3	-10	12	19	-4
O=C(CCCCCn1c(=O)[nH]c2ccsc2c1=O)NCc1ccccc1	0	0	2	-26	0
COc1ccc(CCNC(=O)CCNS(=O)(=O)c2cccc(Cl)c2)cc1OC	-1	-4	2	-14	5
Cc1cccc(OCC(=O)NCC2(N3CCN(C)CC3)CCCCC2)c1C	-2	-1	18	7	4
CC(=O)c1ccc(N2CCN(C(=O)CCC(=O)Nc3ccc4nc(N5CCN(C)CC5)cc(C)c4c3)CC2)cc1	0	-9	-3	-37*	2
O=C(COC(=O)c1ccccc1C(=O)c1ccc(Cl)c([N+](=O)[O-])c1)NC1CCCCCC1	-1	-5	3	-34*	-2
Cc1cccc(CSc2nnc3[nH]c(=O)cc(-c4ccccc4)n23)c1	0	0	-4	.	19
